These results are taken from PubChem BioAssay AID2472 (National Center for Advancing Translational Sciences (NCATS), 2010).

The whole screen tested about 290,000 compounds, of which about 2,000 (0.69%) were called active. The list comes from a sample in which actives are over-represented; it also holds similar structures and randomly drawn compounds. Values without a mark were called inactive. Cut-off read from the data, not from the text of the source: active = activity change below about -30%; inactive = the rest, inconclusive results apart.
% is set by controls: 0 for no effect and ±100 for the full control effect.

The nature of the assay: qHTS Assay for Inhibitors of Fructose-1,6-bisphosphate Aldolase from Giardia Lamblia: Coupling assay counterscreen. The note with it: coupling enzyme system counterscreen, AmpLite Red fluorescence; at 58.2 µM (top of the series). In short, it runs like this: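 Final compound at 57.5 uM, incubated 10 min at RT with coupling enzyme reagent (glyceraldehyde-3-phosphate), then 20 min with substrate and AmpLite Red detection. Fluorescence read at 525/598 nm; tests interference with the coupling assay, not aldolase inhibition.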
With `COc1ccc(Br)cc1C1C2C=CCC(C)C2C(=O)N1Cc1ccccc1` (configuration not stated), the activity change, negative = inhibition is 4.05%. In the case of `Clc1ccccc1CSc1nnc(-c2ccco2)c(-c2ccco2)n1`, the activity change, negative = inhibition was -6.43%. In the case of `Cc1ccc(-c2c3c(=O)n(C)c(=O)n(C)c3cn2-n2cnnc2)cc1`, the activity change, negative = inhibition was 1.01%. With `CCCCC/C=C\C/C=C\C/C=C\CCCCCCC(N)=O`, the activity change, negative = inhibition is 2.69%.

Regarding `COCCNC(=O)c1ccc(Cn2c(SCC(=O)NCC3CCCO3)nc3ccc(Br)cc3c2=O)cc1` (configuration not stated), the activity change, negative = inhibition was 0.29%. For the compound `COc1ccc(C=Nc2cccc3ncccc23)cc1`, the activity change, negative = inhibition was -34.4% (active). For `COC(=O)[C@@]1(Cc2ccc(F)cc2)[C@H]2c3cc(C(=O)N4CCCC4)n(C[C@H](O)CO)c3C[C@H]2CN1C(=O)c1ccccc1`, the activity change, negative = inhibition was 4.89%. In the case of `CCN1C(=O)c2cccc3c(N)ccc1c23` it was -57.1% (active); in that of `O=C(N/N=C/c1c[nH]c2ccccc12)c1ccccc1O`, 1.26%.

Regarding `CCOc1ccccc1/C=N/NC(=O)CNC(=O)COc1ccccc1`, the activity change, negative = inhibition was -43.5% (active).

Take `O=S(=O)(Nc1cccc(Oc2ccc(Cl)cc2)n1)c1ccc(F)cc1`: the activity change, negative = inhibition is 3.65%. Consider `CC(C)N1CCc2c(sc(NC(=O)Cc3ccccc3)c2C#N)C1`, for which the activity change, negative = inhibition was -3%. As to `COc1cnc(SCc2ccc(Cl)c(Cl)c2)nc1Cl`, the activity change, negative = inhibition is 1.35%. With `CCCCn1c(SCC(=O)NCC2CCCO2)nc2ccc(N3CCOCC3)cc2c1=O` (configuration not stated), the activity change, negative = inhibition was -43.6% (active). Turning to `CCN1C(=S)N[C@@H](c2cccc(C(F)(F)F)c2)C(C(=O)OC)=C1C`, the activity change, negative = inhibition was 2.17%. As to `COc1ccc(/C=N/Nc2nc3ccccc3c(=O)[nH]2)cc1`, the activity change, negative = inhibition is 0.889%. As for `CC1=C(C(N)=O)C(c2ccc(F)cc2)n2nc(CCCO)nc2N1` (configuration not stated), the activity change, negative = inhibition was -0.212%. In the case of `CCOC(=O)C1=NO[C@@]2(C=C(Br)C(=O)[C@H]3O[C@H]32)C1` it was 1.71%. For the compound `COc1ccc2c(c1)C(=C(C#N)C#N)C(=O)N2CCc1ccccc1`, the activity change, negative = inhibition is -35.5% (active). In the case of `O=C(CN1C(=O)c2ccccc2C1=O)NCc1ccc(C(=O)O)cc1` it was 0.209%; in that of `CCOC(=O)c1c(-c2ccc(C)cc2)csc1/N=C(\C)C1=C(O)c2ccccc2C1=O`, 3.5%.

As for `O=[N+]([O-])c1ccc(Sc2n[nH]c(-c3ccco3)n2)nc1`, the activity change, negative = inhibition is 3.58%. As for `Cn1cc(-c2nc3cnc(N4CCNCC4)nc3n(CCc3ccccc3)c2=O)c2ccccc21`, the activity change, negative = inhibition is -0.191%. Take `C=CCn1c(N)c(S(=O)(=O)c2cccs2)c2nc3ccccc3nc21`: the activity change, negative = inhibition was -35.3% (active). Take `CCOC(=O)C1=C(C(=O)OCC)C(C(=O)OCC)N(S(=O)(=O)C(F)(F)F)c2ccccc21` (configuration not stated): the activity change, negative = inhibition is 0.565%. The same measure for `COc1ccc(S(=O)(=O)/N=C2\C=C(NS(=O)(=O)c3ccccc3)C(=O)c3ccccc32)cc1`: -39.6% (active); for `C=CCn1cc(Cl)cc(C(=O)Nc2ccccc2)c1=O`: 0.816%. The same measure for `COc1ccc(CN2CCCC(N3CCc4ccccc4C3)C2)c(O)c1` (configuration not stated): 0.955%. The same measure for `Cc1cccc(/C=N/NC(=O)CNc2cccc3ccccc23)n1`: -46.7% (active); for `COc1cc(NC(=O)c2ccccc2)c(OC)cc1NC(=O)Cc1ccccc1`: -0.254%; for `COc1ccc(OCC(=O)Nc2ccc(NC(=O)c3ccco3)c(C)c2)cc1`: -0.451%. Turning to `O=C(O)c1cc(S(=O)(=O)NC2CCCc3ccccc32)ccc1O` (configuration not stated), the activity change, negative = inhibition was 20.1%. On to `O=C1C(c2ccccn2)=[N+]([O-])c2ccccc21`, for which the activity change, negative = inhibition was -40.5% (active). In the case of `Cc1ccc(C(=O)NCCN2CCOCC2)cc1C` it was 3.18%; in that of `Cc1ccc(OCCOCCOc2ccc(Br)cc2/C=N\NC(=O)c2ccncc2)cc1`, -5.74%; in that of `CNC(=O)N1c2ccccc2C=Cc2ccccc21`, -0.0842%.

With `COc1ccc(OCCCON2C(=O)c3ccccc3C2=O)cc1`, the activity change, negative = inhibition is 0.279%. Regarding `O=C(/C=C/c1ccc(N2CCOCC2)cc1)c1ccccc1`, the activity change, negative = inhibition was -2.68%. On to `C/C(=N\NC(=O)CNc1cccc2ccccc12)c1ccc(Br)s1`, for which the activity change, negative = inhibition is -0.7%.

In the case of `CCn1nccc1C(=O)Nc1ccc(S(=O)(=O)NC23CC4CC(CC(C4)C2)C3)cc1`, the activity change, negative = inhibition is -40.9% (active). Take `CC(C)CNS(=O)(=O)c1ccc(CCC(=O)NCc2ccc(Cl)cc2)cc1`: the activity change, negative = inhibition is 2.27%. As for `C=C[C@](C)(O)CCC1C(=C)CCC2[C@@](C)(CO)CCC[C@@]12C` (some centres not stated), the activity change, negative = inhibition is 1.09%.

On to `COc1ccc(-c2nc3c(c4c2C[C@H](c2ccccc2)OC4)CN(C(=O)c2ccco2)CC3)c(C)c1`, for which the activity change, negative = inhibition is -0.274%. Consider `Cc1ccc(/C=N/NC(=O)COc2ccccc2-c2ccccc2)cc1`, for which the activity change, negative = inhibition was 0.851%. Regarding `CN1CCN(/N=C2/C(=O)Nc3ccc([N+](=O)[O-])cc32)CC1`, the activity change, negative = inhibition was -19.1%.

Regarding `COc1ccc(CNC(=O)C(C)NCc2ccccc2Cl)cc1` (configuration not stated), the activity change, negative = inhibition was -0.161%. On to `COc1ccccc1C1C(C(N)=O)=C(C)Nc2nc(CCCO)nn21` (configuration not stated), for which the activity change, negative = inhibition is 1.82%. With `Cc1cccc(OCC(=O)NCCNC(=O)c2cccnc2)c1`, the activity change, negative = inhibition was 0.0752%. With `Cc1cccnc1NC(=O)CSc1nnc(COc2ccc(C(C)C)cc2)n1C`, the activity change, negative = inhibition is -3.92%.

As for `O=C(NCc1ccccn1)c1ccc2nc(-c3ccco3)c(-c3ccco3)nc2c1`, the activity change, negative = inhibition was -38.7% (active). As to `O=C(CN1C(=O)COc2ccccc21)Nc1ccc(F)cc1`, the activity change, negative = inhibition is -7.46%.

Consider `CC(C)N(C(=O)c1ccc(-c2ccccc2F)cc1)C(C)C`, for which the activity change, negative = inhibition is -0.0112%.
